# Laboratory results from PubChem BioAssay (NCATS).
# Where “and” joins values, the source holds several entries; their conditions need not be identical. Identical values can stand only once. Records with an inconclusive call do not appear. Calls of active or inactive are those of the source. Unless noted, the rule behind the calls is not given here.
# Columns and labels:
# [1] = qHTS Assay for Identifying Gametocytocidal Compounds (AID 743244; active = well fitted curve in the direction sought with a large enough effect; an effect the other way counts as inactive or inconclusive; note: potency is the fitted concentration of half-maximal effect;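 for max response: % is set by controls: 0 for no effect and ±100 for the full control effect; actives lower the fluorescent signal which means gametocytes are killed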); details: P. falciparum 3D7 stage III-V gametocytes, alamarBlue, 72 h; max response: stronger effect = lower value
# Summary of the method: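 3D7 gametocytes, stages III–V, 20,000/well; cpd 72 h, 37 °C/5% CO2; + alamarBlue 24 h; fluor. Ex 525/Em 598.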
# [2] = qHTS profiling of the MIPE4 collection as inhibitors of Plasmodium falciparum (3D7) proliferation (AID 743344);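 note: scaled between DMSO vehicle wells and 0.29 µM artemisinin as full inhibition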; details: P. falciparum 3D7 in erythrocytes, SYBR Green DNA fluorescence, 72 h; at 28.5 µM (top of the series)
# Summary of the method: (§1)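 Parasite DNA was quantified by SYBR Green I fluorescence (ex 485, em 535 nm) after overnight lysis in saponin/Triton buffer at room temperature. Cultures at 0.3% parasitemia and 2.5% hematocrit were first exposed to compound for 72 h at 37 C; signals were normalised to artemisinin (0.29 uM) and vehicle wells.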
# [3] = qHTS profiling of the MIPE4 collection as inhibitors of Plasmodium falciparum (DD2) proliferation (AID 743345); details: P. falciparum Dd2 in erythrocytes, SYBR Green DNA, 72 h; at 28.5 µM (top of the series) unless noted
# Summary of the method: as §1
# [4] = qHTS profiling of the MIPE4 collection as inhibitors of Plasmodium falciparum (DD2) proliferation (Rep 2) (AID 743346); details: P. falciparum Dd2 in erythrocytes, SYBR Green DNA, 72 h; at 28.5 µM (top of the series)
# Summary of the method: as §1
# [5] = qHTS profiling for inhibitors of Plasmodium falciparum (3D7) proliferation (AID 743322);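 note: infected erythrocytes exposed to compound for 72 h before lysis; 100% = DMSO vehicle wells and 0% = 0.29 µM artemisinin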; details: P. falciparum 3D7 proliferation; at 28.7 µM (top of the series) unless noted
# Summary of the method: as §1
# [6] = qHTS profiling for inhibitors of Plasmodium falciparum (DD2) proliferation (AID 743323); details: lower = more inhibition; at 28.7 µM (top of the series) unless noted
# Summary of the method: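 P. falciparum Dd2-infected erythrocytes (0.3% parasitemia, 2.5% hematocrit) exposed 72 h at 37 C, 5% CO2. Lysis with SYBR Green, overnight at room temperature, fluorescence 485/535 nm; normalized to 0.29 uM artemisinin and DMSO.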
# [7] = qHTS profiling for inhibitors of Plasmodium falciparum (HB3) proliferation (AID 743324; active = well fitted curve in the direction sought with a large enough effect; an effect the other way counts as inactive or inconclusive;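 note: 100% = DMSO vehicle wells and 0% = artemisinin-treated control wells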); details: Plasmodium falciparum HB3 blood-stage proliferation; at 28.7 µM (top of the series) unless noted
# Summary of the method: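 SYBR Green fluorescence (485 ex/535 em) of lysed cultures, incubated overnight at room temperature in the dark, quantifies parasite DNA. Infected erythrocytes at 0.3% parasitemia and 2.5% hematocrit were exposed 72 h; values normalized to DMSO and 0.29 uM artemisinin controls.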
# [8] = qHTS profiling of the MIPE4 collection as inhibitors of Plasmodium falciparum (HB3) proliferation (AID 743347);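 note: plate controls were DMSO vehicle wells for no effect and artemisinin wells for full effect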; details: P. falciparum HB3 in erythrocytes, SYBR Green DNA, 72 h; at 28.5 µM (top of the series)
# Summary of the method: as §1
compound,measurement,setting,value
CC(O)CN1CCN(CC(=O)[O-])CCN(CC(=O)[O-])CCN(CC(=O)[O-])CC1.[Gd+3] (centres undefined),max response,[1],1.03% (inactive) and -10.9% (inactive)
C[C@]12CC[C@@H]3[C@@H](CCC4=CC(=O)CC[C@@H]43)[C@@H]1CC[C@@H]2OC(=O)CCc1ccccc1,"parasite growth, % of DMSO control",[2],65.4%
same,"parasite growth remaining, % of DMSO control (lower = more inhibition)",[3],83%
same,"parasite growth, % of control (lower = inhibition)",[4],56.3%
CC[N+]1(CCOC(=O)C(O)(c2ccccc2)c2ccccc2)CCCCC1,max response,[1],2.2% (inactive)
CO[C@H]1CCC(O[C@H]2C[C@H]([C@]3(C)CC[C@]4(C[C@H](O)[C@@H](C)[C@@H]([C@@H](C)C=C(C)C(=O)[C@H](C)C[C@H](C)C(=O)O)O4)O3)O[C@]3(O[C@@H]([C@H]4O[C@@](O)(CO)[C@H](C)C[C@H]4C)C[C@H]3C)[C@H]2C)O[C@H]1C (some centres undefined),"parasite growth, % of DMSO control",[2],11.2%
same,"parasite growth remaining, % of DMSO control (lower = more inhibition)",[3],5.36%
same,"parasite growth, % of control (lower = inhibition)",[4],23.1%
CC(C)(C)c1[nH]cnc1C=c1[nH]c(=O)c(=Cc2ccccc2)[nH]c1=O,remaining parasite growth % (stronger effect = lower value),[5],58.1%
same,"activity, percent of control",[6],49.6%
same,"remaining proliferation (% of control), lower = more inhibition",[7],37.2%
Cc1nc(-c2ccc(-c3ccc(C(=O)N4CCc5cc6c(cc54)C4(CCN(C)CC4)CO6)cc3)c(C)c2)no1,max response,[1],-4.85% (inactive)
same,remaining parasite growth % (stronger effect = lower value),[5],36.2%
same,"activity, percent of control",[6],63.3%
same,"remaining proliferation (% of control), lower = more inhibition",[7],17.2%
same,"parasite growth, % of DMSO control",[2],76%
same,"parasite growth, % of control (lower = inhibition)",[4],77.5%
same,"growth, % of control",[8],43.5%
CC(C)(O)C=CC(=O)[C@](C)(O)[C@H]1[C@H](O)C[C@]2(C)[C@@H]3CC=C4[C@@H](C=C(O)C(=O)C4(C)C)[C@]3(C)C(=O)C[C@@]12C,"parasite growth, % of DMSO control",[2],5.63%
same,"parasite growth remaining, % of DMSO control (lower = more inhibition)",[3],7.06%
same,"parasite growth, % of control (lower = inhibition)",[4],21.6%
COc1ccc2c(c1)CN(C)CC2c1ccc(Cl)c(Cl)c1 (centres undefined),"parasite growth, % of DMSO control",[2],12.3%
same,"parasite growth remaining, % of DMSO control (lower = more inhibition)",[3],40.2%
same,"parasite growth, % of control (lower = inhibition)",[4],15.9%
CC(=O)Nc1ccc(OC[C@](C)(O)C(=O)Nc2ccc([N+](=O)[O-])c(C(F)(F)F)c2)cc1,max response,[1],0.149% (inactive)
same,remaining parasite growth % (stronger effect = lower value),[5],102%
same,"activity, percent of control",[6],97.8%
same,"remaining proliferation (% of control), lower = more inhibition",[7],71.3%
same,"parasite growth, % of DMSO control",[2],70.7%
same,"parasite growth, % of control (lower = inhibition)",[4],88.3%
same,"growth, % of control",[8],91.2%
Nc1nc(-c2nn(Cc3ccccc3F)c3ncccc23)nc(N)c1N1CCOCC1,remaining parasite growth % (stronger effect = lower value),[5],100%
same,"activity, percent of control",[6],94.1%
same,"remaining proliferation (% of control), lower = more inhibition",[7],67.6%
same,"parasite growth remaining, % of DMSO control (lower = more inhibition)",[3],91.1%
same,"parasite growth, % of control (lower = inhibition)",[4],60.8%
same,"growth, % of control",[8],51.5%
C1=CCOCc2cc(ccc2OCCN2CCCC2)Nc2nccc(n2)-c2cccc(c2)OCC1,remaining parasite growth % (stronger effect = lower value),[5],105%
same,"activity, percent of control",[6],107%
same,"remaining proliferation (% of control), lower = more inhibition",[7],115%
CC(C)[C@H]1C(=O)N[C@H](CO)Cc2c[nH]c3cccc(c23)N1C,remaining parasite growth % (stronger effect = lower value),[5],107%
same,"activity, percent of control",[6],97.3%
same,"remaining proliferation (% of control), lower = more inhibition",[7],80%
same,"parasite growth, % of DMSO control",[2],87.1%
same,"parasite growth remaining, % of DMSO control (lower = more inhibition)",[3],97.6%
same,"parasite growth, % of control (lower = inhibition)",[4],147%
CC(=O)OCC1=C(C(=O)O)N2C(=O)[C@@H](N)[C@@H]2SC1,"parasite growth, % of DMSO control",[2],90.9%
same,"parasite growth remaining, % of DMSO control (lower = more inhibition)",[3],97.8%
same,"parasite growth, % of control (lower = inhibition)",[4],77.5%
C=C[C@@H]1CN2CCC1C[C@@H]2[C@@H](O)c1ccnc2ccccc12 (some centres undefined),"parasite growth, % of DMSO control",[2],15.2%
same,"parasite growth remaining, % of DMSO control (lower = more inhibition)",[3],21.4%
same,"parasite growth, % of control (lower = inhibition)",[4],45.8%
CO[C@H]1C=CC=C(C)C(=O)NC2=CC(=O)C(NCCN(C)C)=C(C[C@@H](C)C[C@H](OC)[C@@H](O)[C@@H](C)C=C(C)[C@@H]1OC(N)=O)C2=O,Potency,[1],0.0469 µM (active)
NC1=NC(=O)N2CC12 (centres undefined),max response,[1],-4.05% (inactive)
same,"parasite growth, % of DMSO control",[2],49.2%
same,"parasite growth remaining, % of DMSO control (lower = more inhibition)",[3],93.9%
same,"parasite growth, % of control (lower = inhibition)",[4],46.3%
same,"growth, % of control",[8],68.6%
O=[N+]([O-])c1ncc[nH]1,"parasite growth, % of DMSO control",[2],89%
same,"parasite growth remaining, % of DMSO control (lower = more inhibition)",[3],99.8%
same,"parasite growth, % of control (lower = inhibition)",[4],101%
COc1ccc2c(c1)CC[C@H]1[C@@H]2CC[C@]2(C)[C@@H](NCCCCCCN3C(=O)C=CC3=O)CC[C@H]12,Potency,[1],9.35 µM (active)
same,remaining parasite growth % (stronger effect = lower value),[5],86.3%
same,"activity, percent of control",[6],73.1%
same,"remaining proliferation (% of control), lower = more inhibition",[7],50.7%
same,"parasite growth, % of DMSO control",[2],62.7%
same,"parasite growth, % of control (lower = inhibition)",[4],37.3%
same,"growth, % of control",[8],77.6%
Cc1ccccc1-n1c(Cn2cnc3c(N)ncnc32)nc2cccc(C)c2c1=O,remaining parasite growth % (stronger effect = lower value),[5],43.1%
same,"activity, percent of control",[6],37.6%
same,"remaining proliferation (% of control), lower = more inhibition",[7],24.9%
same,"parasite growth, % of DMSO control",[2],5.28%
same,"parasite growth remaining, % of DMSO control (lower = more inhibition)",[3],12.7%
same,"parasite growth, % of control (lower = inhibition)",[4],6.97%
same,"growth, % of control",[8],2.42%
CC(C)(C)[C@]1(O)C[C@@H]2OC(=O)C[C@@]23C(=O)O[C@@H]2OC(=O)[C@H](O)C213 (some centres undefined),"parasite growth, % of DMSO control",[2],95%
same,"parasite growth remaining, % of DMSO control (lower = more inhibition)",[3],99.7%
same,"parasite growth, % of control (lower = inhibition)",[4],81.5%
C[C@H]([C@H](O)CCC(C)(C)O)[C@H]1CC[C@@]2(O)C3=CC(=O)[C@@H]4C[C@@H](O)[C@@H](O)C[C@]4(C)[C@@H]3CC[C@]12C,"parasite growth, % of DMSO control",[2],93.7%
same,"parasite growth remaining, % of DMSO control (lower = more inhibition)",[3],99.4%
same,"parasite growth, % of control (lower = inhibition)",[4],93.3%
CC[C@H](CO)Nc1nc(NCc2ccccc2)c2ncn(C(C)C)c2n1,remaining parasite growth % (stronger effect = lower value),[5],61.3%
same,"activity, percent of control",[6],50.4%
same,"parasite growth, % of control (lower = inhibition)",[4],48%
CC(C)[C@]12O[C@H]1[C@@H]1O[C@]13[C@]1(O[C@H]1C[C@H]1C4=C(CC[C@@]13C)C(=O)OC4)[C@@H]2O,max response,[1],-3.04% (inactive)
same,remaining parasite growth % (stronger effect = lower value),[5],103%
same,"activity, percent of control",[6],96.4%
same,"remaining proliferation (% of control), lower = more inhibition",[7],95.4%
O=C1CCC[C@@H]2[C@H]3CCCN4CCC[C@@H](CN12)[C@@H]34,"parasite growth, % of DMSO control",[2],91.5%
same,"parasite growth remaining, % of DMSO control (lower = more inhibition)",[3],97.9%
same,"parasite growth, % of control (lower = inhibition)",[4],95.1%
O=C(O)c1ccc(O)c2ncc(N3CCOCC3)cc12,Potency,[1],9.35 µM (active)
same,"activity, percent of control",[6],35.5%
same,"remaining proliferation (% of control), lower = more inhibition",[7],35.5%
